Dicer inh – blocks human Dicer maturation of pre-miR-21 | cat-ELCCA pre-miR-21 Dicer processing, chemiluminescence; stronger effect = higher value | Q9UPY3 | z-score at 25 µM | AID 1347074 | 47,000 compounds, 6% hits; in the data active = z-score above about 3, passing the limit was not always enough;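 also: plate controls were vehicle for no effect and no enzyme for full effect; higher signal means more uncleaved substrate so more Dicer inhibition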
Target sequence (Q9UPY3 whole entry, looked up): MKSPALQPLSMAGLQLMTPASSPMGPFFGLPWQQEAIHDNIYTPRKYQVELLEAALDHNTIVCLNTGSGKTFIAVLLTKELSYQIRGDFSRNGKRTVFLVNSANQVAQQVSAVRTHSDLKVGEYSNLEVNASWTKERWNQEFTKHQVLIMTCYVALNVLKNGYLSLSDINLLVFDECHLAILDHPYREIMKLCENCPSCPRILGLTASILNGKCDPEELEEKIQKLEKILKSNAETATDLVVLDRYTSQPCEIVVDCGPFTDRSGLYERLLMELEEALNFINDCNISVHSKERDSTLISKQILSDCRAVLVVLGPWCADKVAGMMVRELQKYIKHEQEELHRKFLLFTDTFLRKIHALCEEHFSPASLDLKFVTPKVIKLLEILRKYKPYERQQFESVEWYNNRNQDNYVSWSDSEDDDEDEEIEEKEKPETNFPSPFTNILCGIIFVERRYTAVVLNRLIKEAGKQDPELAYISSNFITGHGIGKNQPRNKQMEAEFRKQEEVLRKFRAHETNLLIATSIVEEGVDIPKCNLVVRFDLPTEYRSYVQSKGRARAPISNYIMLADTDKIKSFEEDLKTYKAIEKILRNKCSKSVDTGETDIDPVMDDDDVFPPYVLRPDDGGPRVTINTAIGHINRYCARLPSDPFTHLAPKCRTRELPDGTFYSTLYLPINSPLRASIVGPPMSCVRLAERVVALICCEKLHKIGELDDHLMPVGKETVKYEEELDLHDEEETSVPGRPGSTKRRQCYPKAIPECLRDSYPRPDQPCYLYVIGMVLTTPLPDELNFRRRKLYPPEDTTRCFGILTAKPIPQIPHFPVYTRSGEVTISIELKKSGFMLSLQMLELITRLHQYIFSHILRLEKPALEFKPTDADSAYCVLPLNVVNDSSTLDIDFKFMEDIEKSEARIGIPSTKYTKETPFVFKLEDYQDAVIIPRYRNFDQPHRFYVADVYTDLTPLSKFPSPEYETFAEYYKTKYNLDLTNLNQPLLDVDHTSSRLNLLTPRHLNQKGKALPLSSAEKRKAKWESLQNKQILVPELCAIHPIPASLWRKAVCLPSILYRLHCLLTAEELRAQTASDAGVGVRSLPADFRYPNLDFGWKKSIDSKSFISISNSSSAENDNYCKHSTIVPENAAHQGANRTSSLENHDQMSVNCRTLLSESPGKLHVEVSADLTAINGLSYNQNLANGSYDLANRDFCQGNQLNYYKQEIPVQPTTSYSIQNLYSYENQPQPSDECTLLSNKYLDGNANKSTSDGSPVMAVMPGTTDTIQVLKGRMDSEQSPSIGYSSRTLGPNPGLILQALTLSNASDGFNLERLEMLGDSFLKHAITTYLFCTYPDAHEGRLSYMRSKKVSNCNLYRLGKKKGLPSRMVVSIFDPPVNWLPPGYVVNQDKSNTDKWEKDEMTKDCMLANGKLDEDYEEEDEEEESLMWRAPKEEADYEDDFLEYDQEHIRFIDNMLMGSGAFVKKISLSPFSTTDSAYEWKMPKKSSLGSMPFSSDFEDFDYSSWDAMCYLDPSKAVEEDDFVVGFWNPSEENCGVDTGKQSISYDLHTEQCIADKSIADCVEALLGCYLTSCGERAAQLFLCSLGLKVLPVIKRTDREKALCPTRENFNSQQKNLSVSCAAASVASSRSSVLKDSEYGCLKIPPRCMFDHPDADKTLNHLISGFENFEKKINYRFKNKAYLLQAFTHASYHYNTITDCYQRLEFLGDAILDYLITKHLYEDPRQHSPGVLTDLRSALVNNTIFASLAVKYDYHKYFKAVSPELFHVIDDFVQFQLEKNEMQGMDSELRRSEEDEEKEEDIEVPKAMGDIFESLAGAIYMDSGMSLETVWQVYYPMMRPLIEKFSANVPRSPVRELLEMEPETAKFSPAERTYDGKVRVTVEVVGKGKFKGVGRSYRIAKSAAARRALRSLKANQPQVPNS
* marks the source's active call; other numbers are inactive results. This excerpt belongs to a sample that is enriched for hits.

What do the screens show for `CCc1ccc(C(=O)NNc2ccccc2CC)cc1`?
Dicer inh: 0.04

How did CCCCSC1=C(C#N)C(=O)NC(c2ccc(OC)cc2)S1 (stereo unspecified) do in these assays?
Dicer inh: -2

Results for O=C1Nc2ccccc2/C1=C/c1cccn1-c1ccc(OC(F)(F)F)cc1 ?
Dicer inh: 0.47

What do the screens show for `Cc1ccc(-c2cc(=O)n(-c3nc4ccccc4[nH]3)[nH]2)cc1`?
Dicer inh: -0.75

Results for O=C(O)c1ccc2nc(-c3ccc(O)cc3)sc2c1 ?
Dicer inh: 4.5*

What do the screens show for `CN(C)CCCN1C(=O)C(=O)/C(=C(/O)c2ccccc2)C1c1ccncc1` (stereo unspecified)?
Dicer inh: 2.8

What do the screens show for `Nc1ccc(C(=O)OCCCc2nc3ccc(N)cc3[nH]2)cc1`?
Dicer inh: -2.3

Results for CCC(C)Cn1c(C)c2c(=O)n(-c3nc4ccccc4s3)[nH]c2cc1=O (stereo unspecified) ?
Dicer inh: 0.75

Results for CCOC(=O)C(C)Sc1n[nH]c(=O)[nH]c1=O (stereo unspecified) ?
Dicer inh: -0.57

How did O=c1[nH]nc(-c2ccccc2)c2ccccc12 do in these assays?
Dicer inh: -0.94

What do the screens show for `CCOC(=O)NC(Nc1ccc(C)c(C)c1)(C(=O)OCC)C(F)(F)F` (stereo unspecified)?
Dicer inh: 1.6

How did O=C(c1cccc(Cl)c1)N(Cc1cccs1)C1CCS(=O)(=O)C1 (stereo unspecified) do in these assays?
Dicer inh: 1.8

What do the screens show for `CC(C)(C)OC(=O)NCCNC(=O)C1CCN(c2nccc(C(F)(F)F)n2)CC1`?
Dicer inh: -1

What do the screens show for `N#Cc1c(NC(=O)c2ccccc2C(=O)O)sc2c1CCCC2`?
Dicer inh: 1.3

Results for Cn1c(/C=C/C=C/N2CCCC2)nc2ccccc2c1=O ?
Dicer inh: -1.2

How did O=C(NCc1cccnc1)c1nn2c(C(F)(F)F)cc(-c3ccc(F)cc3)nc2c1Cl do in these assays?
Dicer inh: 3.1*

Results for Cc1nc2c(=O)n(-c3ccc(F)cc3F)nc(C)c2s1 ?
Dicer inh: 3.2*

What do the screens show for `Cn1c(=O)c2c3nc4ccc(Cl)cc4cc3c(=O)n(C)c2n(C)c1=O`?
Dicer inh: -0.71

What do the screens show for `CC1(C)Cc2nc3sc(C(=O)O)c(N)c3cc2CO1`?
Dicer inh: 1.4

What do the screens show for `O=C(C1=NNCC1c1ccccc1)c1ccccc1` (stereo unspecified)?
Dicer inh: -0.12

What do the screens show for `CC(C)[C@H](NS(=O)(=O)c1ccc(F)cc1)C(=O)O`?
Dicer inh: 1.3

What do the screens show for `COC(=O)c1c(OC)ccc(N=C/C(C(C)=O)=C(\C)O)c1OC`?
Dicer inh: -0.8

How did O=C1N(CCc2ccccc2)c2ccc(Cl)cc2C1(O)c1c[nH]c2ccccc12 (stereo unspecified) do in these assays?
Dicer inh: 1.6

How did C=CCOC(=O)Oc1ccc2c(=O)c(Oc3cc(C)cc(C)c3)coc2c1 do in these assays?
Dicer inh: 3*

Results for CC(=O)OC[C@H]1OC(OC(C)(C)C)[C@H](OC(C)=O)[C@@H](OC(C)=O)[C@@H]1OC(C)=O (stereo partly specified) ?
Dicer inh: -0.16

How did COC(=O)c1cn(C(=O)COc2ccc(Cl)cc2)c2ccccc12 do in these assays?
Dicer inh: 0.02

What do the screens show for `Cc1oc2ccc(O)c(Cl)c2c1C(=O)O`?
Dicer inh: 0.2

Results for CCCC(=O)c1cc2cc(Br)cc(Br)c2oc1=O ?
Dicer inh: -0.04

What do the screens show for `CC1CCCCN1C(=O)c1nn2c(c1Cl)NC(c1ccco1)CC2C(F)(F)F` (stereo unspecified)?
Dicer inh: -3.5

Results for CC(C)(C)c1ccc(C(=O)Oc2c(Cl)cncc2Cl)cc1 ?
Dicer inh: 0.22

How did O=C(NCCCn1ccnc1)C1CC(c2cccc(Br)c2)=NO1 (stereo unspecified) do in these assays?
Dicer inh: 3.5*

Results for COC(=O)c1ccc(S(=O)(=O)N2CCC(O)CC2)n1C ?
Dicer inh: 1.4

How did CCn1c(NCc2ccccn2)nc2ccccc21 do in these assays?
Dicer inh: 0.67

How did CC1=CCC2C(=O)N(c3ncccn3)C(=O)C2C1 (stereo unspecified) do in these assays?
Dicer inh: 3.7*

How did O=C(O)CCC(=O)Nc1ccc(OC(F)(F)F)cc1Br do in these assays?
Dicer inh: -1

Results for CC(C)(C)n1nc(C2CC2)c(Br)c1NC(=O)c1ccccc1Cl ?
Dicer inh: -1.5

Results for COCCCNC1=C(C#N)C(=O)NC(c2ccc(O)c(OC)c2)S1 (stereo unspecified) ?
Dicer inh: 1.3

Results for CCOC(=O)c1c(NC(=S)Nc2ccccc2)sc2c1CCCC2 ?
Dicer inh: -0.38

How did CC12N=NCC1C(=O)N(c1ccccc1F)C2=O (stereo unspecified) do in these assays?
Dicer inh: 1.7

Results for Cc1cc2n(n1)C(c1ccc(Cl)cc1)Nc1c(C)cccc1-2 (stereo unspecified) ?
Dicer inh: 3.8*

How did Cc1ccccc1CN1C(=O)C(O)(CC(=O)c2ccco2)c2cc(Cl)ccc21 (stereo unspecified) do in these assays?
Dicer inh: 2.3

How did O=C1CC(c2ccc(Cl)cc2)Sc2nc(-c3ccccc3)nn21 (stereo unspecified) do in these assays?
Dicer inh: 4.1*

Results for O=[N+]([O-])c1cc(C(F)(F)F)ccc1Sc1cccs1 ?
Dicer inh: 0.16

What do the screens show for `C=CCn1c(Sc2ncnc3c2sc2nc(C)cc(C)c23)nnc1-c1ccc(Cl)cc1`?
Dicer inh: 0.22

Results for COc1ccc(OC)c(SCc2nnc(-c3ccc([N+](=O)[O-])c(C)c3)o2)c1 ?
Dicer inh: -0.81

What do the screens show for `O=C(Nc1ccc(Cl)cc1)c1cc2sccc2s1`?
Dicer inh: -0.07

What do the screens show for `CCOC(=O)C(=CNc1ccc(C(=O)OC)o1)C(=O)OCC`?
Dicer inh: 0.79

How did Cc1ccc(S(=O)(=O)N(C(=O)c2cccnc2)c2ccc3oc(=O)sc3c2)c(C)c1 do in these assays?
Dicer inh: 8.4*

How did CCc1ccc(C2c3c(oc4ccccc4c3=O)C(=O)N2c2ccccn2)cc1 (stereo unspecified) do in these assays?
Dicer inh: 2

Results for CCc1ccc(C2C3=C(CCCC3=O)Nc3[nH]n(-c4ccccc4)c(=O)c32)cc1 (stereo unspecified) ?
Dicer inh: -0.55

What do the screens show for `C/C(Nc1ccc(F)cc1)=C1/CCOC1=O`?
Dicer inh: 3.2*

How did Cc1ccc2oc(=O)n(Cc3ccc(OC(C)C)cc3)c2c1 do in these assays?
Dicer inh: 3.2*

How did Cc1[nH]c2ccccc2c1C(=O)CSc1nnc(-c2ccco2)n1-c1ccccc1 do in these assays?
Dicer inh: 4.7*

How did COc1cc2ccccc2cc1C(=O)Oc1cccc2ccc(C)nc12 do in these assays?
Dicer inh: 0.06

How did COC(=O)c1sccc1Oc1ccc(Cl)cc1N1C(=O)CCC1=O do in these assays?
Dicer inh: 1.5

How did CCOc1ccc(C2c3c(oc4ccccc4c3=O)C(=O)N2c2ccc(C)cn2)cc1OCC (stereo unspecified) do in these assays?
Dicer inh: -1.4

Results for c1csc(C2CC3(CS2)Nc2ccccc2S3)c1 (stereo unspecified) ?
Dicer inh: 59

Results for Cc1cccc(NC(c2ccc(O)cc2)c2ccc3ccc(C)nc3c2O)n1 (stereo unspecified) ?
Dicer inh: 2.5

Source: PubChem (Center for Chemical Genomics, University of Michigan)
